Where “and” joins values, the source holds several entries; their conditions need not be identical. Equal entries are not always repeated. Records with an inconclusive call do not appear. Calls of active or inactive are those of the source. Unless noted, calls follow the shape of the dose curve; as a rule, active = well fitted curve in the direction sought with a large enough effect; inconclusive = small, poorly fitted or top-dose-only effect, or another doubt; inactive = no such curve, though single readings can be large; an effect the other way counts as inactive or inconclusive.
Tests used:
[1] = Cell Viability - LYMP2-003 (AID 965);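 also: cells exposed to compounds for 24 h before reading; nearly all actives have a fitted effect of over 50% in size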; also: potency is read from the fitted curve at half-maximal effect
Summary of the method: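 CellTiter-Glo luminescence quantified ATP loss after 24 h compound treatment of LYMP2-003 lymphoblastoid cells at 37 C. Titration series were fitted with the standard Hill equation to give AC50.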

[2] = Cell Viability - LYMP2-004 (AID 966); also: nearly all actives have a fitted effect of over 65% in size
Summary of the method: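 Human lymphoblastoid cells (2500/well) in complete medium were treated with compounds for 24 hr at 37 C, then intracellular ATP was measured by CellTiter-Glo luminescence. AC50 values came from Hill-equation fits of concentration-response data.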

[3] = Cell Viability - LYMP2-005 (AID 967); also: potency is read from the fitted curve at half-maximal effect
Summary of the method: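 LYMP2-005 human lymphoblastoid cells (2500/well) were treated with compounds for 24 h at 37 C. Intracellular ATP was then measured by CellTiter-Glo luminescence after 30 min at room temperature. AC50 values came from Hill-equation fits of qHTS concentration-response data.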

[4] = Cell Viability - LYMP2-011 (AID 969); also: nearly all actives have a fitted effect of over 60% in size
Summary of the method: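 Human lymphoblastoid cells (2500/well) were plated in complete medium, preincubated 5 hr at 37 C, then exposed to compounds for 24 hr at 37 C. Intracellular ATP was read by CellTiter-Glo luminescence, and AC50 came from Hill-equation concentration-response fits.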

[5] = Cell Viability - LYMP2-013 (AID 970); also: series mostly up to about 92 µM; nearly all actives have a fitted effect of over 55% in size
Summary of the method: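 Human lymphoblastoid cells, 2500/well, were preincubated 5 hr at 37 C, then treated with compounds for 24 hr at 37 C in complete medium. Intracellular ATP was read by CellTiter-Glo luminescence; AC50 from Hill-equation fits of concentration-response data.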

[6] = Cell Viability - LYMP2-017 (AID 972); also: nearly all actives have a fitted effect of over 55% in size; also: potency is read from the fitted curve at half-maximal effect
Summary of the method: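 Human lymphoblastoid cells (2500/well) were seeded in complete medium, held 5 hr at 37 C, then exposed to compounds for 24 hr at 37 C. Intracellular ATP was read by CellTiter-Glo luminescence after 30 min at room temperature, with AC50 values from Hill-equation fits.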

[7] = Cell Viability - LYMP2-019 (AID 973); also: nearly all actives have a fitted effect of over 55% in size
Summary of the method: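 Human lymphoblastoid cells were seeded at 2500 cells/well, preincubated 5 hr at 37 C, then exposed to compounds for 24 hr at 37 C in complete medium. Intracellular ATP was measured by CellTiter-Glo luminescence; AC50 from Hill fits.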

[8] = Cell Viability - LYMP2-021 (AID 974);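 also: compound exposure lasts 24 hours at 37 °C; nearly all actives have a fitted effect of over 55% in size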; also: potency is read from the fitted curve at half-maximal effect
Summary of the method: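 Human lymphoblastoid cells (2500/well) were preincubated 5 hr at 37 C, then exposed to compounds for 24 hr at 37 C in complete medium. Intracellular ATP was read by CellTiter-Glo luminescence; AC50 came from Hill-equation fits of concentration-response data.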

[9] = Cell Viability - LYMP2-023 (AID 975)
Summary of the method: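 Human lymphoblastoid cells (2500/well) were preincubated 5 hr at 37 C, then exposed to compounds for 24 hr at 37 C in complete medium. Cellular ATP was read by CellTiter-Glo luminescence, and AC50 came from Hill-equation fits.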

[10] = Cell Viability - LYMP2-002 (AID 977); also: series mostly up to about 92 µM
Summary of the method: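 Human lymphoblastoid LYMP2-002 cells, 2500 per well, exposed to compounds for 24 h at 37 C in complete medium; viability read as intracellular ATP by CellTiter-Glo luminescence, AC50 from Hill fits.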

[11] = Cell Viability - LYMP2-007 (AID 979);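 also: cells exposed to compound for 24 h before reading; nearly all actives have a fitted effect of over 60% in size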; also: potency is read from the fitted curve at half-maximal effect
Summary of the method: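 Human lymphoblastoid cells (2500/well) were plated in complete medium, incubated 5 hr at 37 C, then exposed to compounds for 24 hr at 37 C. Intracellular ATP was read by CellTiter-Glo luminescence after 30 min at room temperature; AC50 from Hill fits.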

[12] = Cell Viability - LYMP2-014 (AID 983); also: series mostly up to about 92 µM; nearly all actives have a fitted effect of over 50% in size
Summary of the method: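 Human lymphoblastoid cells (2500/well) were pre-incubated 5 hr at 37 C, then exposed to compounds in complete medium for 24 hr at 37 C. Intracellular ATP was read by CellTiter-Glo luminescence after 30 min at room temperature; AC50 from Hill fits.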

[13] = Cell Viability - LYMP2-016 (AID 984); also: nearly all actives have a fitted effect of over 55% in size
Summary of the method: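 Cytotoxicity was scored by luminescent ATP content (CellTiter-Glo) after 24 h compound exposure at 37 C of a human lymphoblastoid line at 2500 cells/well. Concentration-response data were fitted to the Hill equation for AC50.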

[14] = Cell Viability - LYMP2-018 (AID 985);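 also: compound exposure lasted 24 hr at 37 °C; nearly all actives have a fitted effect of over 50% in size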
Summary of the method: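 Human lymphoblastoid cells (2500/well) were pre-incubated 5 hr at 37 C, then exposed to compounds for 24 hr at 37 C in complete medium. Viability was read as intracellular ATP by CellTiter-Glo luminescence; AC50 values came from Hill-equation fits.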

[15] = Cell Viability - LYMP2-020 (AID 986)
Summary of the method: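 Human lymphoblastoid cells, 2500/well, were pre-incubated 5 hr at 37 C, then exposed to compounds for 24 hr at 37 C in complete medium. Intracellular ATP was read by CellTiter-Glo luminescence, and AC50 was derived by Hill fitting of concentration-response data.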

[16] = Cell Viability - LYMP2-026 (AID 989); also: nearly all actives have a fitted effect of over 50% in size
Summary of the method: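 Human lymphoblastoid cells (2500/well) in complete medium were preincubated 5 hr at 37 C, then exposed to compounds for 24 hr at 37 C. Cellular ATP was read by CellTiter-Glo luminescence; AC50 from Hill-equation fits of concentration-response data.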

[17] = target: Retinoic acid receptor RXR-alpha (Homo sapiens) (UniProt P19793); experiment: qHTS assay for small molecule agonists of retinoid X receptor alpha signaling (AID 588544; calls by dose curve)
Sequence of Retinoic acid receptor RXR-alpha (Homo sapiens) (P19793 whole entry, looked up): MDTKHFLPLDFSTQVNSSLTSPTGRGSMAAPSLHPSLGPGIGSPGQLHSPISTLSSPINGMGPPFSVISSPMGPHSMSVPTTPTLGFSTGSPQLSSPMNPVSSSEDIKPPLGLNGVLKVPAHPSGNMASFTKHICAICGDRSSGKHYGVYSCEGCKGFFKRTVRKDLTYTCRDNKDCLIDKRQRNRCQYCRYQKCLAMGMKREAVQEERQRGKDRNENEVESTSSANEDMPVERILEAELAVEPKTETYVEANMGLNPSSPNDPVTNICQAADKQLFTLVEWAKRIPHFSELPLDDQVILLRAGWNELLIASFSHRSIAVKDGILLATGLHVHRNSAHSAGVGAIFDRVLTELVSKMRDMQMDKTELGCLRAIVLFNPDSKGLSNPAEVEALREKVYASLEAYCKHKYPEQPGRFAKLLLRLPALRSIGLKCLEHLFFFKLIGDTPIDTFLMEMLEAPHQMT

[18] = qHTS assay for small molecule antagonists of retinoid X receptor alpha signaling (AID 588546); details: HEK293T RXRa-UAS-bla, beta-lactamase ratio, antagonist mode; measured here: W530 green channel, cytotoxicity proxy;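 also: cells stimulated with 9-cis-retinoic acid as agonist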
Summary of the method: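 Beta-lactamase reporter inhibition, read as CCF4 fluorescence ratio (ex 405, em 460/530 nm) after 2 h at RT. HEK293T UAS-bla cells, 2500/well, were stimulated with 9-cis-RA at 500 or 100 nM final alongside test compound for 18 h at 37 C.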

[19] = qHTS assay for small molecule disruptors of the mitochondrial membrane potential - 1 hr assay (AID 651754; calls by dose curve; also: nearly all actives have a fitted effect of over 35% in size)
Summary of the method: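 HepG2 cells, attached overnight at 37C, were exposed to compound or DMSO vehicle for 1 hr at 37C, 5% CO2, then stained with Mito-MPS dye for 30 min. Red aggregate versus green monomer fluorescence reports membrane potential.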

[20] = qHTS assay for small molecule disruptors of the mitochondrial membrane potential - 5 hr assay (AID 651755; calls by dose curve; also: nearly all actives have a fitted effect of over 40% in size)
Summary of the method: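 HepG2 cells (2,000/well), attached overnight, exposed to compound 5 hr at 37C, then Mito-MPS dye 30 min. Fluorescence read for monomers (490/535 nm) and aggregates (540/590 nm).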

CC(=O)[O-].CC(=O)[O-].O.O.O.[Pb+2]
-8.42% and -6.15%: max response [18]
inactive: Potency [1] | Potency [2] | Potency [3] | Potency [4] | Potency [5] | Potency [6] | Potency [7] | Potency [8] | Potency [9] | Potency [10] | Potency [11] | Potency [12] | Potency [13] | Potency [14] | Potency [15] | Potency [16] | Potency [17] | Potency [19] | Potency [20]

O=C(Cl)C(Cl)(Cl)Cl
inactive: Potency [1] | Potency [2] | Potency [3] | Potency [4] | Potency [5] | Potency [6] | Potency [7] | Potency [8] | Potency [9] | Potency [10] | Potency [11] | Potency [12] | Potency [13] | Potency [14] | Potency [15] | Potency [16] | Potency [17] | Potency [19] | Potency [20]
2.3%: max response [18]

Clc1nc(Cl)nc(Nc2ccccc2Cl)n1
1.32%: max response [18]
inactive: Potency [1] | Potency [2] | Potency [3] | Potency [4] | Potency [5] | Potency [6] | Potency [7] | Potency [8] | Potency [9] | Potency [10] | Potency [11] | Potency [12] | Potency [13] | Potency [14] | Potency [15] | Potency [16] | Potency [17] | Potency [19] | Potency [20]

ClCBr
-9.96%: max response [18]
inactive: Potency [1] | Potency [2] | Potency [3] | Potency [4] | Potency [5] | Potency [6] | Potency [9] | Potency [10] | Potency [14] | Potency [16] | Potency [17] | Potency [19] | Potency [20]

CCOP(=S)(OCC)Oc1ccc([N+](=O)[O-])cc1
14.9% and 8.35%: max response [18]
inactive: Potency [1] | Potency [2] | Potency [3] | Potency [4] | Potency [5] | Potency [6] | Potency [7] | Potency [8] | Potency [9] | Potency [10] | Potency [11] | Potency [12] | Potency [13] | Potency [14] | Potency [15] | Potency [16] | Potency [17] | Potency [20]

BrCCBr
inactive: Potency [1] | Potency [2] | Potency [3] | Potency [4] | Potency [5] | Potency [6] | Potency [7] | Potency [8] | Potency [9] | Potency [10] | Potency [11] | Potency [12] | Potency [13] | Potency [14] | Potency [15] | Potency [16] | Potency [17] | Potency [19] | Potency [20]
-10.6% and -9.29%: max response [18]

O=[N+]([O-])c1cccc2ccccc12
inactive: Potency [1] | Potency [2] | Potency [3] | Potency [4] | Potency [5] | Potency [6] | Potency [7] | Potency [8] | Potency [9] | Potency [10] | Potency [11] | Potency [12] | Potency [13] | Potency [14] | Potency [15] | Potency [16] | Potency [17] | Potency [19] | Potency [20]
-1.12% and -4.23%: max response [18]

CC(C)(OO)c1ccccc1
inactive: Potency [10] | Potency [12] | Potency [13] | Potency [15] | Potency [16] | Potency [17] | Potency [19] | Potency [20]
16% and -6.37%: max response [18]
active: Potency [1] 50.1 µM | Potency [3] 39.8 µM | Potency [6] 50.1 µM | Potency [8] 50.1 µM | Potency [11] 31.6 µM

CCOP(=S)(OCC)SCSC(C)(C)C
-10.4% and -6.52%: max response [18]
inactive: Potency [1] | Potency [2] | Potency [3] | Potency [4] | Potency [5] | Potency [6] | Potency [7] | Potency [8] | Potency [9] | Potency [10] | Potency [11] | Potency [12] | Potency [13] | Potency [14] | Potency [15] | Potency [16] | Potency [17] | Potency [19] | Potency [20]

C=C(Cl)Cl
inactive: Potency [1] | Potency [2] | Potency [3] | Potency [4] | Potency [5] | Potency [6] | Potency [7] | Potency [8] | Potency [9] | Potency [10] | Potency [11] | Potency [12] | Potency [13] | Potency [14] | Potency [15] | Potency [16] | Potency [17] | Potency [19] | Potency [20]
-3.44%: max response [18]

ClC(Cl)=C(Cl)Cl
inactive: Potency [1] | Potency [2] | Potency [3] | Potency [4] | Potency [5] | Potency [6] | Potency [7] | Potency [8] | Potency [9] | Potency [10] | Potency [11] | Potency [12] | Potency [13] | Potency [14] | Potency [15] | Potency [16] | Potency [17] | Potency [19] | Potency [20]
-6.82% and -0.572%: max response [18]

COc1ccc(N)cc1
0.204% and 7.89%: max response [18]
inactive: Potency [1] | Potency [2] | Potency [3] | Potency [4] | Potency [5] | Potency [6] | Potency [7] | Potency [8] | Potency [9] | Potency [10] | Potency [11] | Potency [12] | Potency [13] | Potency [14] | Potency [15] | Potency [16] | Potency [17] | Potency [19] | Potency [20]

[O-][Br+2]([O-])O
-4.01% and -4.2%: max response [18]
inactive: Potency [1] | Potency [2] | Potency [3] | Potency [4] | Potency [5] | Potency [6] | Potency [7] | Potency [8] | Potency [9] | Potency [10] | Potency [11] | Potency [12] | Potency [13] | Potency [14] | Potency [15] | Potency [16] | Potency [17] | Potency [19] | Potency [20]

Clc1ccc2ccccc2c1
inactive: Potency [1] | Potency [2] | Potency [3] | Potency [4] | Potency [5] | Potency [6] | Potency [7] | Potency [8] | Potency [9] | Potency [10] | Potency [11] | Potency [12] | Potency [13] | Potency [14] | Potency [15] | Potency [16] | Potency [17] | Potency [19] | Potency [20]

C[N+](C)(C)Cc1ccccc1
inactive: Potency [1] | Potency [3] | Potency [4] | Potency [5] | Potency [6] | Potency [7] | Potency [8] | Potency [9] | Potency [10] | Potency [11] | Potency [12] | Potency [13] | Potency [14] | Potency [15] | Potency [16] | Potency [17] | Potency [19] | Potency [20]
0.533% and -1.08%: max response [18]
